Laboratory results: the supplement of paper PMC3334620
Over roughly 33,000 sequences, “E-score (-0.5 to 0.5)” has its median near -0.016; the highest 2% begin near 0.3. The entries come from a sample that favours the highest values as a whole.

The sequences below were run against T1, Yer184c (UniProt P39961) (assay: PBM E-score (8-mer binding enrichment) (E-score (-0.5 to 0.5)); higher = stronger / more preferred TF binding). Conditions: protein concentration: 100 nM; construct: GST-full length.
T1 sequence: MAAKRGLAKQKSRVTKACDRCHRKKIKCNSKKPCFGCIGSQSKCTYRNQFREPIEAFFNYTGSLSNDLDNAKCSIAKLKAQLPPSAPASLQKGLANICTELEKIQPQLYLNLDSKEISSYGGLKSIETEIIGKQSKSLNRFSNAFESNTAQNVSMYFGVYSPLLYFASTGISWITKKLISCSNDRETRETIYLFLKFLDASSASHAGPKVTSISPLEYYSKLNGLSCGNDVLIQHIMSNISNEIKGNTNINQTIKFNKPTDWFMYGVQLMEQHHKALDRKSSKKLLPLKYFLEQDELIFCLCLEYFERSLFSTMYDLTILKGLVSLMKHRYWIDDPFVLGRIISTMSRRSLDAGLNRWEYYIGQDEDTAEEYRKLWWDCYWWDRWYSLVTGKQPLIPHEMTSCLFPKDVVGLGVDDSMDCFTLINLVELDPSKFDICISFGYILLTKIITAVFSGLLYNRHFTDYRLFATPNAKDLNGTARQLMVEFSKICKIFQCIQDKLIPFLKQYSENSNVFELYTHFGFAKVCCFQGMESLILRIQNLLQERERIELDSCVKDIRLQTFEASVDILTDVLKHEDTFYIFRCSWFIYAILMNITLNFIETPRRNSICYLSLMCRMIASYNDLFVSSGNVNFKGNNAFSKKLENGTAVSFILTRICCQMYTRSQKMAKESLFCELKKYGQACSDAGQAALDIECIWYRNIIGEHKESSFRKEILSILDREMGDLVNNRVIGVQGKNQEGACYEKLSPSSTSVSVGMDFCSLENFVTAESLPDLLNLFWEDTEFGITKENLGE
Procedure: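 Universal 'all 10-mer' protein binding microarrays (Agilent AMADID 015681) probed with GST-tagged S. cerevisiae TFs (full-length or DBD) made by in vitro transcription/translation (PURExpress), about 100-200 nM. Bound TF was detected with fluorescent anti-GST. Each ungapped 8-mer (which stands for itself and its reverse complement) is scored by the PBM enrichment score (E-score), a modified Wilcoxon-Mann-Whitney statistic from -0.5 to +0.5, computed with the Universal PBM Analysis Suite. Scale: above 0.35 generally sequence-specific binding.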

Row | Sequence | PBM E-score
1 | AGCCGGGG | 0.0566
2 | AGTCCCCC | -0.483
3 | TCCAGGCA | -0.15
4 | CAAAGATC | 0.154
5 | ACGTCGCT | -0.239
6 | TAGGATCA | -0.0016
7 | ATGCCGGA | 0.36
8 | ACTCTGCG | 0.013
9 | CGGACCAA | 0.343
10 | CGGGATAG | 0.102
11 | AAATATAG | 0.189
12 | CCCTCAAG | -0.297
13 | CCCCGGAG | 0.135
14 | CGAATGCA | 0.0594
15 | CCGACTTA | 0.304
16 | CTTCCCGA | 0.148
17 | CGGCCTTA | 0.291
18 | AATTCGGC | 0.24
19 | ACCGGACA | 0.122
20 | GCCGAGAA | 0.368
21 | AATGGCCA | -0.256
22 | CCCCGGCC | 0.0277
23 | GGGAAGCA | -0.128
24 | AGCTTTCG | 0.105
25 | CCAGATGC | -0.103

Row | Sequence | PBM E-score
26 | AACAACCT | -0.0961
27 | AACTCCGA | 0.325
28 | CTCGGCGC | 0.357
29 | CATGGAGC | -0.175
30 | CCCGGGAA | 0.272
31 | AACGGGAA | 0.25
32 | CGCGGAAA | 0.325
33 | GCTGTTTA | 0.141
34 | CACGTTCC | -0.176
35 | AAACGGTA | 0.163
36 | CGATGCAA | -0.00579
37 | AAGGGCCC | -0.28
38 | CCCCATCG | -0.0742
39 | CCGAATTC | 0.334
40 | AAATTTAT | 0.286
41 | ACCTTCAT | -0.00129
42 | TGGAACAA | 0.195
43 | GCAAGAAA | 0.161
44 | CCGGAGTC | 0.235
45 | AATCGGCA | 0.289
46 | CAGCGGCG | 0.0785
47 | CAAGCTGG | -0.129
48 | ATAATTAG | 0.203
49 | CCCGGACC | 0.149
50 | AGCGCCGG | 0.351

Row | Sequence | PBM E-score
51 | CAGCTTCG | -0.0525
52 | ATCGGATC | 0.298
53 | ATTGCGGC | 0.0068
54 | ATTCCGTA | 0.322
55 | AACGTAAT | -0.0198
56 | AGAAAACT | 0.0223
57 | GTAAAGAC | 0.0705
58 | CCACGGAA | 0.338
59 | AAGAAATT | 0.346
60 | AACAATAC | 0.0929
61 | CCCGGAGA | 0.222
62 | AGCCCGGA | 0.314
63 | ATAGAAAT | 0.318
64 | CCCGACTC | -0.0899
65 | GCTCAAGC | -0.0698
66 | ACGGCGAT | 0.188
67 | ACTAAGAT | 0.154
68 | ACGAAAAG | 0.187
69 | CGGGGAGC | -0.0385
70 | GGGCGGTA | -0.0752
71 | ACAACGGA | 0.314
72 | CATCCGGG | 0.223
73 | AGTTAGTG | 0.00554
74 | CACCGCGG | 0.242
75 | CCATCTTC | 0.173

Row | Sequence | PBM E-score
76 | CGCGTTGA | -0.00366
77 | ATAGCCGA | 0.299
78 | AACATTCG | 0.00818
79 | GACGCATA | 0.0516
80 | ATGCTCTC | -0.0198
81 | CAGCGTCC | -0.0361
82 | GATTTGTA | 0.103
83 | GAGCCGAA | 0.372
84 | AATGCTCG | -0.0329
85 | AGGGACTG | -0.316
86 | GATCCGCC | 0.0797
87 | ACCCGAAT | 0.104
88 | AGGGACCG | -0.165
89 | CTCAGTAA | -0.0129
90 | ACCGAACT | 0.306
91 | GCCGGACC | 0.214
92 | CGCGCACA | 0.112
93 | GGAAATTA | 0.201
94 | CAAGCAGC | -0.149
95 | CGGCTTCC | 0.198
96 | GTGCCAAA | -0.00899
97 | CCAGCGGG | 0.134
98 | CCCACAGA | -0.227
99 | CAGCCCTA | -0.0337
100 | CCCGAAAA | 0.263

Row | Sequence | PBM E-score
101 | CAACATCG | 0.0608
102 | GTAAGGAA | -0.0396
103 | CCGGAATC | 0.336
104 | AATAATAG | 0.00819
105 | AGAGCCAT | -0.101
106 | ACCTTGAG | -0.0404
107 | GTCGGAAA | 0.318
108 | ATGCACCC | -0.147
109 | CCGGTTGC | 0.355
110 | CCGCGGCA | 0.409
111 | CTACGGAG | 0.0895
112 | GCCGAACA | 0.329
113 | ATTAAAAC | 0.286
114 | TCAGGGGA | -0.252
115 | CGGCATGC | 0.272
116 | CTTGACAA | 0.152
117 | AATACCCG | 0.104
118 | GATCTCGA | 0.115
119 | GGGCAACC | -0.121
120 | GTCGGCAC | 0.1
121 | TCCGGCAA | 0.339
122 | AACCGCGA | 0.225
123 | CCTTCCGA | 0.227
124 | ACCGGCAA | 0.222
125 | AGAAATTC | 0.077

Row | Sequence | PBM E-score
126 | GATAAAAC | 0.305
127 | TAACGGAA | 0.298
128 | AGCTACCT | -0.0785
129 | TGCCGGCA | 0.431
130 | GGCGGAAA | 0.108
131 | ACGACCGG | 0.0371
132 | AGGAAACA | 0.165
133 | AAATACCT | -0.105
134 | ACGCCCGA | 0.056
135 | ACGAATAA | 0.0316
136 | GGGTCTAC | -0.06
137 | AGTTTCCG | 0.392
138 | CATTGTGA | -0.164
139 | AGAGACCG | -0.00169
140 | GTAATTAA | 0.143
141 | CTCGGATC | 0.241
142 | ATCCGAGG | 0.182
143 | ACGGAATC | 0.301
144 | GAAGTAAC | 0.0995
145 | CGGCGACC | 0.237
146 | ACCGGCCT | 0.0901
147 | GCGGCCGC | 0.261
148 | GCAATAGA | -0.0314
149 | AAGCCGGC | 0.374
150 | CGTATAAC | 0.106

Row | Sequence | PBM E-score
151 | CGATATTA | 0.343
152 | CGAGCTCG | 0.308
153 | CATCCGCC | 0.0602
154 | CACCTCAG | -0.236
155 | CGCTTTTC | -0.0353
156 | ATGCTATG | -0.117
157 | GTATAAAC | 0.256
158 | ACGGCGCC | 0.122
159 | TAGCCGCA | -0.0301
160 | CAAGAGGA | -0.0179
161 | GACGGACA | 0.121
162 | ATCGGCCA | 0.125
163 | CATGCCGC | 0.181
164 | ACGGCCAA | 0.192
165 | ACGGCCCG | 0.146
166 | AACGCCAG | 0.0264
167 | AACTGCAA | 0.0848
168 | AGTATATG | 0.0296
169 | CCCGGATC | 0.318
170 | CACATCCG | 0.282
171 | CTTTCGGA | 0.286
172 | CACTCGGG | 0.0303
